This passage reports Potency results from PubChem BioAssay (NCATS).

Assay [1] has as its target Aldehyde dehydrogenase, mitochondrial (Homo sapiens) (UniProt P05091). Kind of assay: qHTS for Inhibitors of the Aldehyde Dehydrogenase Family (ALDH2) Primary screen (AID 2061308). Also: nearly all actives have a fitted effect of over 55% in size.
For assay [2], the target named is Retinaldehyde dehydrogenase 3 (Homo sapiens) (UniProt P47895). As to the kind of experiment: qHTS for Inhibitors of the Aldehyde Dehydrogenase Family (ALDH1A3) Primary screen (AID 2061315). For orientation: qHTS replaces the single test concentration by a dilution series.

Records with an inconclusive call do not appear. Entries that show only a call come without a potency. Active and inactive are the calls of the source. Calls follow the shape of the dose curve; as a rule, active = well fitted curve in the direction sought with a large enough effect; inconclusive = small, poorly fitted or top-dose-only effect, or another doubt; inactive = no such curve, though single readings can be large; an effect the other way counts as inactive or inconclusive.

In the case of `O=C(NCCc1nc2ccccc2n1CCOc1ccccc1[N+](=O)[O-])C1CCCCC1`, the Potency entry in assay [1] and in assay [2] was “inactive” in each case.
Consider `Cc1cccc(-n2cnc3cc(C(=O)N4CCN(C)CC4)ccc32)c1`, for which the Potency result in assay [1] and in assay [2] was “inactive” throughout.
As for `Cc1cnc(-c2ccccc2C(C)C)nc1NCc1ccc(C#N)cc1`, the Potency entry in assay [1] and in assay [2] was “inactive” each time.
As to `Cc1nc(NCc2ccc(-c3ccnc(C(F)(F)F)c3)cc2)c2ccccc2n1`, the Potency result in assay [1] and in assay [2] was “inactive” each time.
As to `c1cncc(-c2ccc(CNc3nc(-n4ccnc4)nc4ccccc34)cc2)c1`, the Potency result in assay [1] and in assay [2] was “inactive” throughout.
For the compound `NC(=O)C1CCN(c2nc(-c3cccc4ccccc34)cs2)CC1`, the Potency result in assay [1] and in assay [2] was “inactive” each time.
Consider `Cn1nnnc1Sc1ncnc2scc(-c3cccs3)c12`, for which the Potency entry in assay [1] and in assay [2] was “inactive” throughout.
Regarding `Oc1ccc(CNc2cccc(C(F)(F)F)c2)c2cccnc12`, the Potency entry in assay [1] and in assay [2] was “inactive” throughout.
`Cc1cc2c(s1)c1cnn(Cc3ccc(F)cc3)c(=O)c1n2C`: the Potency entry in assay [1] and in assay [2] was “inactive” in each case.
In the case of `COc1ccc(C2c3c(n(CCCc4ccccc4)cnc3=N)Oc3ccc4ccccc4c32)cc1OC` (stereo unspecified), the Potency entry in assay [1] and in assay [2] was “inactive” throughout.
As for `Oc1cccc2cc(-c3ccccc3)cnc12`, the Potency entry in assay [1] and in assay [2] was “inactive” in each case.
On to `Cc1ccc(CC(=O)Nc2nc(-c3ccc4c(c3)CCN4C(=O)c3ccccc3C)c(C)s2)cc1C`, for which the Potency entry in assay [1] and in assay [2] was “inactive” each time.
For `COc1cc(OC)c(C(CC(=O)N2CC(C)CC(C)C2)c2ccc3c(c2)OCO3)c(OCC(N)=O)c1` (stereo unspecified), the Potency entry in assay [1] and in assay [2] was “inactive” in each case.
Take `N#Cc1nonc1-c1ccccc1`: the Potency entry in assay [1] and in assay [2] was “inactive” throughout.
Consider `COc1ccc(C)cc1NC(=O)C(OC(=O)CNC(=O)c1ccccc1)c1ccccc1` (stereo unspecified), for which the Potency result in assay [1] and in assay [2] was “inactive” throughout.
For `Cc1cc2c(s1)c1cnn(Cc3cc(F)c(Cl)cc3Cl)c(=O)c1n2C`, the Potency entry in assay [1] and in assay [2] was “inactive” each time.
In the case of `O=S(=O)(Nc1nc(-c2ccccc2C(F)(F)F)nc2ccccc12)c1ccc(Br)cc1`, the Potency result in assay [1] and in assay [2] was “inactive” throughout.
For the compound `c1csc(CNc2ncnc3ccc(-c4ccc5c(c4)OCO5)cc23)c1`, the Potency result in assay [1] and in assay [2] was “inactive” throughout.
For the compound `O=C(O)c1ccc(-c2ccc3ncnc(NCC4CCCO4)c3c2)o1` (stereo unspecified), the Potency entry in assay [1] and in assay [2] was “inactive” in each case.
Regarding `Cc1cnc(-c2ccccc2C(C)C)nc1NCc1ccc(C2CCCNC2)cc1` (stereo unspecified), the Potency entry in assay [1] and in assay [2] was “inactive” in each case.
`O=C1CCCC2=C1C1(CCCC1)N=C(Nc1nc3ccccc3n1Cc1ccccc1)N2`: the Potency entry in assay [1] and in assay [2] was “inactive” throughout.
For `Nc1ccc(S(=O)(=O)N2CCN(S(=O)(=O)c3ccc4c(c3)OCCO4)CC2)cc1`, the Potency entry in assay [1] and in assay [2] was “inactive” throughout.
Turning to `O=C(NC1CCCc2c1cnn2-c1ccc(F)cc1F)c1cccc(=O)[nH]1` (stereo unspecified), the Potency entry in assay [1] and in assay [2] was “inactive” each time.
For the compound `Clc1cccc(CSc2nc3ncc(Br)cc3[nH]2)c1`, the Potency entry in assay [1] and in assay [2] was “inactive” each time.
Consider `COC(=O)c1ccccc1S(=O)(=O)Nc1cc(=O)c2ccccc2[nH]1`, for which the Potency result in assay [1] and in assay [2] was “inactive” each time.
As for `COc1ccc(Br)cc1S(=O)(=O)N1CCN(S(=O)(=O)c2ccc3c(c2)OCCO3)CC1`, the Potency entry in assay [1] and in assay [2] was “inactive” in each case.
Consider `c1ccc(-c2nc(NCc3ccc(-c4cccnc4)cc3)c3ccccc3n2)cc1`, for which the Potency result in assay [1] and in assay [2] was “inactive” in each case.
For the compound `COc1cc(C2CC(=O)Nc3c2cc(Br)c2ccccc32)cc(OC)c1OC` (stereo unspecified), the Potency result in assay [1] and in assay [2] was “inactive” throughout.
For the compound `COc1cc(NS(=O)(=O)c2ccc(C)cc2)ccc1C(=O)Nc1nc(-c2ccccc2)cs1`, the Potency entry in assay [1] and in assay [2] was “inactive” throughout.
As for `Fc1cnc(-c2ccccc2C(F)F)nc1NCc1ccc(-n2ccnn2)cc1`, the Potency result in assay [1] and in assay [2] was “inactive” each time.
As to `CN(C)c1cccc(-c2ncc(F)c(N3CCC(C(N)=O)CC3)n2)c1`, the Potency entry in assay [1] and in assay [2] was “inactive” throughout.
Turning to `Cc1ccccc1C(=O)N1CCc2cc(-c3nc(NC(=O)CC4CCCCC4)sc3C)ccc21`, the Potency result in assay [1] and in assay [2] was “inactive” throughout.
For the compound `COc1cc(-c2ncn(/C=C\C(=O)OC(C)C)n2)cc(C(F)(F)F)c1`, the Potency entry in assay [1] and in assay [2] was “inactive” in each case.
As to `CCOC(=O)CCC(=O)Nc1ncnc2c1C(c1ccccc1)c1c(ccc3ccccc13)O2` (stereo unspecified), the Potency entry in assay [1] and in assay [2] was “inactive” each time.
For `O=C1CCCC2=C1C(c1[nH]ncc1Cl)N=C(Nc1nc3cc(Br)ccc3o1)N2` (stereo unspecified), the Potency entry in assay [1] and in assay [2] was “inactive” each time.
Turning to `N[C@H]1CCN(c2cnc3c(O)ccc(C(=O)O)c3c2)C1`, the Potency entry in assay [1] and in assay [2] was “inactive” in each case.
For `Cc1ccc(NS(=O)(=O)c2cc3c(cc2N[C@@H](C)CO)NC(=O)CC3)cc1C`, the Potency result in assay [1] and in assay [2] was “inactive” each time.
In the case of `CCN(CC)C(=O)COC(=O)c1ccc(S(C)(=O)=O)c([N+](=O)[O-])c1`, the Potency entry in assay [1] and in assay [2] was “inactive” in each case.
With `Cc1cc(NC(=O)Nc2nnc(-c3cccnc3)s2)ccc1Br`, the Potency entry in assay [1] and in assay [2] was “inactive” throughout.
For the compound `O=C(NCCc1nc2ccccc2n1CCOc1ccc(C(F)(F)F)cc1)C1CCCCC1`, the Potency entry in assay [1] and in assay [2] was “inactive” in each case.
Regarding `COc1ccc(-c2ccc3ncnc(N(C)Cc4csc(C)n4)c3c2)cc1OC`, the Potency result in assay [1] and in assay [2] was “inactive” throughout.
`Cc1ccc(-c2ccc(=O)n(CC(=O)N(C)C3CCCCCC3)n2)cc1`: the Potency result in assay [1] and in assay [2] was “inactive” in each case.
Regarding `O=C(NCCc1ccccc1)C1CCN(c2nc(-c3ccc(Br)cc3)cs2)CC1`, the Potency entry in assay [1] and in assay [2] was “inactive” in each case.
